In the library only some 4.7% were active in any assay of this set; here they are far more common.
PfHsp90 set2 – growth inhibition of yeast expressing Plasmodium Hsp90; hit rate 0.32% among 310,000; S. cerevisiae expressing PfHsp90, BacTiter-Glo ATP, 48 h; yeast lacking PDR1 and PDR3 efflux regulators; AID 504621; inhibition, % at 9.4 µM;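 active means every replicate shows inhibition above about 80%, whatever the replicate mean, limit read from the data; inconclusive means mean inhibition reaches the set limit but some replicate falls short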;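 further: 0% = DMSO neutral controls and 100% = 20 µM radicicol positive controls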
tim23-1 inh – growth inhibitors of tim23-1 mutant yeast; hit rate 1.3% among 330,000; inhibition, % at 20 µM; S. cerevisiae tim23-1 growth, BacTiter-Glo luminescence, 24 h; AID 463212;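 active means growth inhibition of the mutant yeast at or above 50%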;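 further: temperature-sensitive mutant grown at 25 °C; plate controls were DMSO-treated mutant yeast for no effect and medium wells lacking yeast for full effect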
EBI2 block – EBI2 (human) antagonism. hit rate 0.81% among 360,000. AID 651636. EBI2 beta-arrestin recruitment, luminescence, 7a,25-OHC stimulated. P32249. inhibition, % at 5 µM; in the data active means inhibition above about 38%;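 further: enzyme fragment complementation signal reports receptor beta-arrestin coupling in cells; 0% = agonist plus DMSO wells and 100% = wells without agonist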
Target sequence (P32249 whole entry, looked up, the tested form may be a part): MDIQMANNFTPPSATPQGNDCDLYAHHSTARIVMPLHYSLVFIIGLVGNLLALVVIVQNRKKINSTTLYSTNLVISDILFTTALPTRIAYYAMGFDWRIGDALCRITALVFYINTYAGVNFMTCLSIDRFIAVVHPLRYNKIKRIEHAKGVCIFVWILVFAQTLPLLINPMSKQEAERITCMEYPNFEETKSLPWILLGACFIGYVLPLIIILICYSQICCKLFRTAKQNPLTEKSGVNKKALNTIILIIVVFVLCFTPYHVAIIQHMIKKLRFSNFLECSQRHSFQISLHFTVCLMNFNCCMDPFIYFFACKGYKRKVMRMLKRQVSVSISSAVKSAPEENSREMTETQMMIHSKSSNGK
TIM10 inh – inhibits growth of TIM10 yeast strain. inhibition, % at 10 µM. S. cerevisiae TIM10 strain growth, BacTiter-Glo luminescence, 24 h. hit rate 1.4% among 330,000;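 active means inhibition of 40% or more at the single tested concentration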;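 further: wild-type TIM10 isogenic control strain grown at permissive 25 °C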
tim10-1 inh – inhibits growth of tim10-1 mutant yeast; S. cerevisiae tim10-1 ts strain growth, BacTiter-Glo, 24 h; inhibition, % at 20 µM; hit rate 2.2% among 330,000;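 active means inhibition of at least 40%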;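 further: mutant grown at 25 °C; 0% = DMSO wells with yeast and 100% = wells holding no yeast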
SKKanGAS inh – inhibitors of SKKanGAS S. pyogenes growth in kanamycin (SK-promoter or general growth effect) | BacTiter-Glo, 6 h | hit rate 1.3% among 300,000 | inhibition, % at 7.5 µM;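 active means mean replicate score, as percent of positive control median, at least 50; inconclusive means mean below 50 but one replicate at or above 50; inactive means mean and every replicate below 50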;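 further: strain carries kanamycin resistance gene driven by streptokinase promoter and grows in 40 µg/ml kanamycin; loss of luminescence reflects streptokinase promoter inhibition or plain growth inhibition; 0% = median of DMSO wells and 100% = positive control at its reference dose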
tim10-1 confirm – tim10-1 yeast growth inhibition, confirmed; hit rate 56% among 7,400; AID 463213; shares compounds with tim10-1 inh; S. cerevisiae tim10-1 ts strain growth, BacTiter-Glo, 24 h; inhibition, % at 20 µM;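 active means inhibition of yeast growth at or above a set limit in either of two repeat tests at 20 µM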;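 further: tim10-1 mutant grown at permissive 25 °C to find synthetic lethal compounds; 0% = DMSO yeast wells and 100% = medium wells without yeast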
Numbers without * were called inactive; ? = inconclusive; · = no result shown.

SMILES | PfHsp90 set2 | tim23-1 inh | EBI2 block | TIM10 inh | tim10-1 inh | SKKanGAS inh | tim10-1 confirm
O=C(c1ccco1)N1CCN=C1SCc1cccnc1 | -5.4 | 5.1 | -5.0 | 2.9 | 11.6 | 0.2 | ·
CCc1cccc(NC(=O)CCCCCC2NC(=O)NC2C)c1 (centres undefined) | -119.8 | -3.4 | 2.5 | 13.5 | 6.3 | -1.7 | ·
O=[N+]([O-])c1ccc(Sc2nccn2Cc2ccccc2)c([N+](=O)[O-])c1 | -10.7 | 39.0 | -35.0 | 35.0 | 50.9* | 0.7 | 25.6
O=C(O)COc1ccc(/C=N/NC(=O)c2cn(-c3ccccc3)nc2-c2ccccc2)cc1 | 7.4 | 19.6 | -7.4 | 5.4 | 3.1 | -1.5 | ·
N#CC(=C1Nc2ccccc2N1)S(=O)(=O)c1ccccc1 | -2.2 | -1.1 | 8.1 | -5.6 | -0.8 | -2.3 | ·
COc1ccc(CC(=O)N/N=C/c2ccc(Cl)s2)cc1OC | 3.0 | 28.6 | 0.9 | 26.4 | 49.5* | -4.3 | 23.8
COC(=O)c1cccc(NC(=O)c2cc3sccc3n2C)c1 | 11.2 | 33.8 | 11.2 | 31.0 | 43.6* | -5.0 | 30.8
Cc1cc(O)c2c(c1)C(=O)c1cc(O)cc(O)c1C2=O | 25.1 | 44.3 | -6.6 | 24.1 | 45.4* | 5.9 | 22.8
CCC1(c2ccc(Cl)cc2)NC(=O)N(CC(=O)NC2CCCC(C)C2C)C1=O (centres undefined) | · | -6.8 | 15.1 | 2.2 | 6.2 | · | ·
O=C(CCl)N(c1ccccc1)c1c[nH]c2ccccc12 | -11.7 | 24.3 | -20.4 | 20.3 | 23.1 | -2.2 | ·
CCCn1nc(NC(=O)CC)c2cc3cccc(C)c3nc21 | 11.7 | 23.7 | 0.3 | 20.3 | 17.3 | -3.7 | ·
Cc1cccc(Nc2nnc(SCC3CCCCO3)s2)c1C (centres undefined) | 4.7 | 39.3 | -5.0 | 8.6 | 48.1* | -0.7 | 32.8*
Cc1ccc(NC2CCCN(C(=O)Cc3nonc3C)C2)cc1C (centres undefined) | 0.6 | 5.0 | -13.9 | 0.7 | 1.9 | 2.6 | ·
Cc1cccc(OCCn2c(=S)[nH]c3ccccc32)c1 | -2.2 | 36.6 | 23.7 | 24.9 | 31.4 | -6.3 | ·
CCCCc1ccc(S(=O)(=O)N2CCN(C(=O)c3ccco3)CC2)cc1 | 4.8 | 33.6 | -7.3 | 23.4 | 51.7* | -0.3 | 32.0*
CC(=O)c1cccc(NC(=O)COc2ccccc2C(=O)c2cc(C#N)c(=O)n(C3CCCCC3)c2)c1 | 4.1 | 12.2 | 7.1 | -3.3 | 25.7 | 10.2 | ·
CC(C)(C)c1ccc2c(c1)OC(C(=O)N/N=C\c1ccc[nH]1)CO2 (centres undefined) | 0.1 | 34.3 | 4.9 | -40.6 | 42.2* | -2.9 | -102.8
COC(=O)c1ccccc1NC(=O)c1sc(N)nc1C | -0.5 | -8.3 | -7.8 | -13.2 | 14.3 | · | ·
COc1ccc(CN2C(=O)c3c(c(C)n(C)c3C)C2C(=O)NC2CCC(C)CC2)cc1 (centres undefined) | · | 32.9 | 17.6 | 27.6 | 42.3* | 0.6 | 27.9
COc1ccc(-n2cccc2/C=C2\C(=N)N3N=C(C(C)C)SC3=NC2=O)cc1 | -20.9 | 24.5 | -15.5 | 6.9 | 40.4* | 33.2 | 25.8
CN(C)c1nc(OCCNC(=O)COc2ccc(Cl)cc2Cl)nc(N(C)C)n1 | · | 16.6 | 3.5 | 14.0 | 43.8* | -10.7 | 15.4
O=[N+]([O-])c1ccc(/C=N/Nc2nc(N3CCCCC3)nc(N3CCCCC3)n2)cc1 | 0.0 | 21.1 | 11.2 | 5.4 | 7.1 | 0.4 | ·
Cc1nn(-c2ccccc2)c(C)c1-c1nnc(C(F)(F)F)o1 | 14.2 | 8.0 | 3.5 | 1.7 | -8.4 | 2.6 | ·
Cc1nn(-c2ccccc2)c2c1c(C)c(CCC(=O)N1CCOCC1)c(=O)n2C | -22.1 | 31.1 | -9.9 | 12.0 | 40.7* | 6.9 | 13.9
CC(C)CCNC(=O)c1ccc(Cl)c(NC(=O)c2ccccc2F)c1 | · | -7.1 | · | 20.4 | 4.8 | -1.2 | ·
SMILES | PfHsp90 set2 | tim23-1 inh | EBI2 block | TIM10 inh | tim10-1 inh | SKKanGAS inh | tim10-1 confirm
COc1ccc(S(=O)(=O)N2CCC(C(=O)NN3CCCCC3)CC2)cc1 | · | · | -2.8 | · | · | · | ·
COc1ccc(C2C=C(C34CC5CC(CC(C5)C3)C4)NC(=S)N2)cc1OC (centres undefined) | -36.1 | 40.3 | -4.6 | 7.6 | 55.6* | -1.1 | 17.0
C=Cc1ncc(OC)c2c1[nH]c1ccccc12 | -25.6 | 31.2 | 37.9 | 22.0 | 43.7* | -7.4 | 37.5*
O/N=C(/c1ccc(Cl)cc1)C1CC1c1ccccc1 (centres undefined) | -9.8 | 39.4 | -4.2 | 34.8 | 50.6* | 21.9 | 26.6
O=C1c2cccnc2C(=O)N1Cc1ccc(S(=O)(=O)N2CCOc3ccccc32)cc1 | -9.1 | 26.2 | -3.2 | 6.7 | 22.3 | 0.8 | ·
CCCc1cc(=O)oc2cc(C)cc(OCC(=O)Nc3cccnc3)c12 | -17.2 | -5.6 | 4.6 | -12.7 | 3.7 | -6.8 | ·
COc1ccc2[nH]c(C(=O)N3CCN(c4ccccc4F)CC3)c(C)c2c1 | -61.3 | 44.7 | 27.0 | 19.2 | 47.2* | 9.5 | 32.9*
CCOC(=O)C1CCCN(Cc2ccc(OC)c(OCc3ccccc3)c2)C1 (centres undefined) | 0.8 | -5.3 | -3.3 | 2.2 | 17.2 | 6.8 | ·
Cn1nc(C(=O)OCC(=O)Nc2ccccc2[N+](=O)[O-])c2ccccc2c1=O | 10.6 | -6.3 | -4.7 | -4.7 | 1.4 | · | ·
COc1ccc(N2CCN(Cc3nc(N)nc(N4CCCc5ccccc54)n3)CC2)cc1 | 0.9 | 22.4 | -5.7 | 15.6 | 40.4* | 38.5 | 14.8
Cc1oc2c(c(=O)c1C)C(=O)CC(c1ccccc1)C2 (centres undefined) | · | 20.2 | -3.6 | 9.7 | 8.2 | -0.8 | ·
COc1cc(Br)ccc1C1CC(=O)C(C)C(c2ccc(Br)cc2OC)N1 (centres undefined) | 22.8 | 26.4 | 8.5 | 20.2 | 52.6* | 31.7 | 10.2
O=C(Nc1ccncc1)Nc1cccc(C(F)(F)F)c1 | 19.5 | 7.3 | 6.6 | 0.9 | 7.0 | -10.3 | ·
N#Cc1ccccc1Cn1c(=O)n(C2CCCC2)c(=O)c2ccccc21 | -8.3 | 41.4 | 5.0 | 24.0 | 46.1* | 2.0 | 38.0*
O=S1(=O)N[C@@H](c2ccccc2)COc2cc(Br)ccc21 | · | · | 0.9 | · | · | · | ·
N#Cc1cc(C(=O)c2ccccc2OCC(=O)Nc2ccccc2Cl)cn(C2CCCCC2)c1=O | -22.0 | 26.1 | 13.4 | 7.6 | 43.5* | 2.5 | 18.5
Cc1ccc(OCC(=O)NNC(=S)NC(=O)C2CCCCC2)c(C)c1 | 60.0 | 32.4 | 9.6 | -22.1 | 47.1* | 90.2* | -11.2
CC(=O)Nc1ccc(OS(=O)(=O)c2c(C)cc(C)cc2C)cc1 | -21.1 | 41.5 | 2.7 | 33.1 | 46.4* | -15.7 | 31.1*
O=C(c1ccc(-c2cccc(C(F)(F)F)c2)o1)N1CCCCCCC1 | -6.9 | 33.2 | 7.4 | 12.8 | 40.8* | -0.6 | 29.6*

High-throughput results deposited in PubChem by several laboratories.
